Experiments:
[1] = biological target: MAP kinase-activated protein kinase 3 (Homo sapiens) (UniProt Q16644); settings: at 10 µM
[2] = biological target: Serine/threonine-protein kinase MARK1 (Homo sapiens) (UniProt Q9P0L2); settings: at 10 µM
[3] = biological target: Maternal embryonic leucine zipper kinase (Homo sapiens) (UniProt Q14680); settings: at 1 µM
[4] = biological target: Maternal embryonic leucine zipper kinase (Homo sapiens) (UniProt Q14680); settings: at 10 µM
[5] = biological target: T1, Dual specificity mitogen-activated protein kinase kinase 7 (Homo sapiens) (UniProt O14733); settings: at 10 µM
T1 sequence (whole entry): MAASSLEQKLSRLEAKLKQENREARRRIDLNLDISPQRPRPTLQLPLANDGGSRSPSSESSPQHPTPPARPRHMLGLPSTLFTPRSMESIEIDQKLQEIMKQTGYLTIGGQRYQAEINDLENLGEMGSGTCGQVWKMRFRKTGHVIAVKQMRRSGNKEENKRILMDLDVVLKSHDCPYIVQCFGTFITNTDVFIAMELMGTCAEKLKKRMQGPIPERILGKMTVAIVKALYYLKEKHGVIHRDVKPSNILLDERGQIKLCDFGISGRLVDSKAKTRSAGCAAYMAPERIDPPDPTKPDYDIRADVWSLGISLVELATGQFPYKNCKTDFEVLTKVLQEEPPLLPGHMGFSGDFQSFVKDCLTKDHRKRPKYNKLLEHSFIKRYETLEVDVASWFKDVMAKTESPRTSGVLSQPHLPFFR

[6] = biological target: Myosin light chain kinase, smooth muscle (Homo sapiens) (UniProt Q15746); settings: at 10 µM
[7] = biological target: Mitogen-activated protein kinase kinase kinase 9 (Homo sapiens) (UniProt P80192); settings: at 10 µM
[8] = biological target: Serine/threonine-protein kinase MARK1 (Homo sapiens) (UniProt Q9P0L2); settings: at 1 µM
[9] = biological target: Dual specificity mitogen-activated protein kinase kinase 1 (Homo sapiens) (UniProt Q02750); settings: at 1 µM
[10] = biological target: Dual specificity mitogen-activated protein kinase kinase 1 (Homo sapiens) (UniProt Q02750); settings: at 10 µM
[11] = biological target: T1, Dual specificity mitogen-activated protein kinase kinase 7 (Homo sapiens); settings: at 1 µM
[12] = biological target: Myosin light chain kinase, smooth muscle (Homo sapiens) (UniProt Q15746); settings: at 1 µM
[13] = biological target: Mitogen-activated protein kinase kinase kinase 9 (Homo sapiens) (UniProt P80192); settings: at 1 µM
[14] = biological target: Misshapen-like kinase 1 (Homo sapiens) (UniProt Q8N4C8); settings: at 1 µM
[15] = biological target: Misshapen-like kinase 1 (Homo sapiens) (UniProt Q8N4C8); settings: at 10 µM
[16] = biological target: T2, Dual specificity mitogen-activated protein kinase kinase 6 (Homo sapiens) (UniProt P52564); settings: at 1 µM
T2 sequence (whole entry): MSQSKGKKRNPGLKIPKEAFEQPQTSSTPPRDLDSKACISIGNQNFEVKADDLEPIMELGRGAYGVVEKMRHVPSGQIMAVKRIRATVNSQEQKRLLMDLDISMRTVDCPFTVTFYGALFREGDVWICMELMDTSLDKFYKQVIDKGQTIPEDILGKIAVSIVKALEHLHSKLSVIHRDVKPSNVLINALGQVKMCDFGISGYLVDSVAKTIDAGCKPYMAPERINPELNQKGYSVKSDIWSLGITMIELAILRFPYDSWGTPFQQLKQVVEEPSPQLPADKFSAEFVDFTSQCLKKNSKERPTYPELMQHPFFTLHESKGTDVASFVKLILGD

[17] = biological target: T2, Dual specificity mitogen-activated protein kinase kinase 6 (Homo sapiens); settings: at 10 µM
[18] = biological target: Serine/threonine-protein kinase MRCK alpha (Homo sapiens) (UniProt Q5VT25); settings: at 1 µM
[19] = biological target: Serine/threonine-protein kinase MRCK alpha (Homo sapiens) (UniProt Q5VT25); settings: at 10 µM

Chain of Serine/threonine-protein kinase MRCK alpha (Homo sapiens) (Q5VT25 whole entry): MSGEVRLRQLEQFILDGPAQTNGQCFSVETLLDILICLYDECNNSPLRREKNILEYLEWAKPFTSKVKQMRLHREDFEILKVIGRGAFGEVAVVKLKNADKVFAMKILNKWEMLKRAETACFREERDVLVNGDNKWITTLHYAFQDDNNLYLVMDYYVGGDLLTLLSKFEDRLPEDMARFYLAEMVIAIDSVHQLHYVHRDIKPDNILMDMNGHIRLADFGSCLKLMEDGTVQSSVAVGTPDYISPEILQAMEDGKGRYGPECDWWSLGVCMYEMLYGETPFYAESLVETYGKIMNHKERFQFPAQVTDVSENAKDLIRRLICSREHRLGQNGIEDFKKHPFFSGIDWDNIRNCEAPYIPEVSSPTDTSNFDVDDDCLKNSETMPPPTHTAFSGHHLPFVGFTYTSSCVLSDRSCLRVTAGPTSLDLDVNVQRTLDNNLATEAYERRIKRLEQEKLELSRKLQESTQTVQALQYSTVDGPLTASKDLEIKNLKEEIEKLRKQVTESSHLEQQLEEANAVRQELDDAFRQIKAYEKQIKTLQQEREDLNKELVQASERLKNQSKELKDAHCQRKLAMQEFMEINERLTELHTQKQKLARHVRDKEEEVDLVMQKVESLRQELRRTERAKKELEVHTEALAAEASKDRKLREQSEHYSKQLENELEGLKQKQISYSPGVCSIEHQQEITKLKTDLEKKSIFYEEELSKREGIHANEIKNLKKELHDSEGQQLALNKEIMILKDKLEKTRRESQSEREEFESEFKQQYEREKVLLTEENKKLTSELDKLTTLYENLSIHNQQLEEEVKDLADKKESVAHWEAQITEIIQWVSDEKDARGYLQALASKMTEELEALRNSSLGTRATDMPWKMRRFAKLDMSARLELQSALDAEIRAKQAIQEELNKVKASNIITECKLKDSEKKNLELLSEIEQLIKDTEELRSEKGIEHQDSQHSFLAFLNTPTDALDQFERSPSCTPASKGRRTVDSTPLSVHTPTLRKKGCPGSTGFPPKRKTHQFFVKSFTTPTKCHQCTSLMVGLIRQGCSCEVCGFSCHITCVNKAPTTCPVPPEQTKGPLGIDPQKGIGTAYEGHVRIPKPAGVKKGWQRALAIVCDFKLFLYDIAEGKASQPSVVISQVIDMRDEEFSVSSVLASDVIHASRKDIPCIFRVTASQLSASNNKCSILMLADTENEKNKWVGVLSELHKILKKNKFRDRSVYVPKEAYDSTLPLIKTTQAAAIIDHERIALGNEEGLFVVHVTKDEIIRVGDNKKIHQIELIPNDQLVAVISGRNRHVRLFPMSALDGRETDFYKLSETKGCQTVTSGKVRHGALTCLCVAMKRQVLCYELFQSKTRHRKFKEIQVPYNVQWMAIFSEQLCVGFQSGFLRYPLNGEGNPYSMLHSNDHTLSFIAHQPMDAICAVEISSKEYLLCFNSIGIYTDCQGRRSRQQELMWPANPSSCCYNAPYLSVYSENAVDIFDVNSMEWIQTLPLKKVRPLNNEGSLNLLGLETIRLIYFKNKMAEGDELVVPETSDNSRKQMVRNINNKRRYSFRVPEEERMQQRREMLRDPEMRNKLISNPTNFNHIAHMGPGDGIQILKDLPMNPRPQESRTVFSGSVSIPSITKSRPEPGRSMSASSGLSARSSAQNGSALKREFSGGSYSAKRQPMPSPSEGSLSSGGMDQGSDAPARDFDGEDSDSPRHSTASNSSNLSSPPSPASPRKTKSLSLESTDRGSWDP
Chain of Misshapen-like kinase 1 (Homo sapiens) (Q8N4C8 whole entry, looked up): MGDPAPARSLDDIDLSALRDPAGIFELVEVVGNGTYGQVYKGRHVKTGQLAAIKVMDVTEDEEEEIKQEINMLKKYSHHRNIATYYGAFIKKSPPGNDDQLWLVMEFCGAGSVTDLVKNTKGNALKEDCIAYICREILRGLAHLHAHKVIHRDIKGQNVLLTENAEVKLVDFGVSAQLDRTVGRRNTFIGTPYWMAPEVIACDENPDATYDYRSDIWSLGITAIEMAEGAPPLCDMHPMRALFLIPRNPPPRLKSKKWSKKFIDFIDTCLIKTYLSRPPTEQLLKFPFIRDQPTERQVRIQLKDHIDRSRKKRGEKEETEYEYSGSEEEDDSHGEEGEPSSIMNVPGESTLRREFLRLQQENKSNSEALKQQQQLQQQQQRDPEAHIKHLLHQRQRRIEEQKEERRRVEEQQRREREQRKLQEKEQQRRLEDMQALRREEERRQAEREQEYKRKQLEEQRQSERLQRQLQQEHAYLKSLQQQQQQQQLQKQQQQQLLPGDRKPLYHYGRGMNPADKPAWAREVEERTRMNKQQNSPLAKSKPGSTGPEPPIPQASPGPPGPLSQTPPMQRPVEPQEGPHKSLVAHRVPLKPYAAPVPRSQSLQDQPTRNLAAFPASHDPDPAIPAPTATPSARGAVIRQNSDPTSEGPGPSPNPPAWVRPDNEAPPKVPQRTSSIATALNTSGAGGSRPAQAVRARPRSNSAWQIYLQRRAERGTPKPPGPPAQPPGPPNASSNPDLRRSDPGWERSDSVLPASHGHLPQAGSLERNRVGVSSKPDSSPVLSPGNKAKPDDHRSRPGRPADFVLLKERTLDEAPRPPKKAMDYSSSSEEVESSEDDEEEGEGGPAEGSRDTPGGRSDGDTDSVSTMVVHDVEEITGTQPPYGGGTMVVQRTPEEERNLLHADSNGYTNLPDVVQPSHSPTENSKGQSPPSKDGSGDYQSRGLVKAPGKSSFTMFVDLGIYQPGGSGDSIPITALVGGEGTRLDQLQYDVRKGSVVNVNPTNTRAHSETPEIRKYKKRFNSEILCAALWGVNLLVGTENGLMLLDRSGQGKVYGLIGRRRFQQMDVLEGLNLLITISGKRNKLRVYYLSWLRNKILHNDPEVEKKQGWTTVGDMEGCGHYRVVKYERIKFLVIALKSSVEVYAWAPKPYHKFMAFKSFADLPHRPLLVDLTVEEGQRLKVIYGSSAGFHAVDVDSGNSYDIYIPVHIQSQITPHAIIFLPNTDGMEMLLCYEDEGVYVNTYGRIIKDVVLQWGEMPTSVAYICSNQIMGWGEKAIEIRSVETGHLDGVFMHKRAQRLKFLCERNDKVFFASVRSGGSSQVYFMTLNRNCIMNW
Chain of Myosin light chain kinase, smooth muscle (Homo sapiens) (Q15746 whole entry): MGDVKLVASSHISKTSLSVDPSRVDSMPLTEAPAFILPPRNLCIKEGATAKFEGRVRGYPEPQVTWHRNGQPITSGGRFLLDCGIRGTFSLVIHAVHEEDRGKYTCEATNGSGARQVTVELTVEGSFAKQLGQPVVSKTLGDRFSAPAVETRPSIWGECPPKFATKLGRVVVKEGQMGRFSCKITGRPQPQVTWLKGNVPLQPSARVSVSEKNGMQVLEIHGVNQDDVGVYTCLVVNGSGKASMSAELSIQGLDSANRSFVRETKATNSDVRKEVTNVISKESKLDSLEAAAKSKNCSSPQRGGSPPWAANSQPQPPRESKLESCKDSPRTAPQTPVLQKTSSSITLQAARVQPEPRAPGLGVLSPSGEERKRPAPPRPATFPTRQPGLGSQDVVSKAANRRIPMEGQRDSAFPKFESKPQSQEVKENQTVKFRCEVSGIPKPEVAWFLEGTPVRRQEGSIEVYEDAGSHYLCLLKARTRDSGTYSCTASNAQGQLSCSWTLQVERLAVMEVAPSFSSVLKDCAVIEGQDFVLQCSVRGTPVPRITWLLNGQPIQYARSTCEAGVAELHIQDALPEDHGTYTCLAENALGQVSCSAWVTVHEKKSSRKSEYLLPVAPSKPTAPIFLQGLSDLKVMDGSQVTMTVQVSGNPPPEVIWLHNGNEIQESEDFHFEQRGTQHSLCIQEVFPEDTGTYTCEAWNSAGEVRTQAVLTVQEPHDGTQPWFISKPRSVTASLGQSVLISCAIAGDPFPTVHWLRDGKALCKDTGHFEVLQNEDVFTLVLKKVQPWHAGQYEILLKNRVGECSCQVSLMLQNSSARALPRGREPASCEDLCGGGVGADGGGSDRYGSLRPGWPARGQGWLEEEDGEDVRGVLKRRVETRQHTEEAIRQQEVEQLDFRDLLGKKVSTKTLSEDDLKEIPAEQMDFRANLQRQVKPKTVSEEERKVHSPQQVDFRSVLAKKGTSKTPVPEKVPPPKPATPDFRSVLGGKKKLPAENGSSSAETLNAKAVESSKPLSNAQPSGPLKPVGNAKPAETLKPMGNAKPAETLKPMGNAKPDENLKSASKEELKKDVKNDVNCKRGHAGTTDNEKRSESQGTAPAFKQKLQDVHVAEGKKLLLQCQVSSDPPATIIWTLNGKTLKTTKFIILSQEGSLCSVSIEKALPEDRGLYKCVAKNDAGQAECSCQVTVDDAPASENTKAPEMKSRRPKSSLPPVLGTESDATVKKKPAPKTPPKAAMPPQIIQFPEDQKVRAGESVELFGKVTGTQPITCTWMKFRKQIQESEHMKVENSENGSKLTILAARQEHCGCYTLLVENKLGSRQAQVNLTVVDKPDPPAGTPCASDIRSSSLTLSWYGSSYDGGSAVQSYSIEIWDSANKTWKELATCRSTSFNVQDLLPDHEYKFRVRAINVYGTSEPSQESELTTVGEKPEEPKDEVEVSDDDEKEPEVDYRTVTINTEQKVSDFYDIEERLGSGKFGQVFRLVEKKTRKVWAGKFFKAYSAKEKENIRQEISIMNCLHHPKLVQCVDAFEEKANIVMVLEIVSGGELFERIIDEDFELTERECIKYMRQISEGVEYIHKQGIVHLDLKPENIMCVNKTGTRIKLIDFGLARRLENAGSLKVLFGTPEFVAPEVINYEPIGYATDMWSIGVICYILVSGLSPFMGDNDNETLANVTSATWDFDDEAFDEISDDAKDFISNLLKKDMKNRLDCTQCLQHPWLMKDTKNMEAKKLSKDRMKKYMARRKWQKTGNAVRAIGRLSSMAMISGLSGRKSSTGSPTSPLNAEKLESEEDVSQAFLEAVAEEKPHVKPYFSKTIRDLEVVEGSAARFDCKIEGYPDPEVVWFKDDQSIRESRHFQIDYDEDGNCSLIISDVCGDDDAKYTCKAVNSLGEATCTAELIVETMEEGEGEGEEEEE

| SMILES | residual activity [1] | residual activity [2] | residual activity [3] | residual activity [4] | residual activity [5] | residual activity [6] | residual activity [7] | residual activity [8] | residual activity [9] | residual activity [10] | residual activity [11] | residual activity [12] | residual activity [13] | residual activity [14] | residual activity [15] | residual activity [16] | residual activity [17] | residual activity [18] | residual activity [19] |
| --- | --- | --- | --- | --- | --- | --- | --- | --- | --- | --- | --- | --- | --- | --- | --- | --- | --- | --- | --- |
| O=C1Nc2ccccc2/C1=C\c1c(Cl)[nH]c2ccccc12 | 85% | 74% | 77% | 30% | 77% | 11% | 62% | – | – | – | – | – | – | – | – | – | – | – | – |
| CCN1/C(=C/C(C)=O)Sc2ccc(OC)cc21 | – | 65% | – | – | – | – | – | 67% | – | – | – | – | – | – | – | – | – | – | – |
| COc1ccc(Cl)cc1NC(=O)Nc1cc(C)nc2ccccc12 | – | 77% | 88% | 89% | 99% | 71% | 100% | 86% | 75% | 86% | 87% | 83% | 91% | – | – | – | – | – | – |
| Nc1nc(Nc2ccc(S(N)(=O)=O)cc2)nn1C(=O)c1c(F)cccc1F | – | – | – | – | – | 22% | 1% | – | 73% | 64% | 104% | 78% | 16% | 107% | 80% | – | – | – | – |
| Nc1nccc(-c2c(-c3ccc(F)cc3)ncn2C2CCNCC2)n1 | – | – | 71% | 27% | – | 82% | 48% | – | – | 119% | – | – | – | – | – | 80% | 3% | – | – |
| O=S(=O)(c1cccc2cnccc12)N1CCCNCC1 | – | – | 75% | 16% | – | – | 84% | – | – | – | 85% | – | – | – | – | – | 81% | – | – |
| O=S(=O)(NCCNC/C=C/c1ccc(Br)cc1)c1cccc2cnccc12 | – | 37% | 45% | 9% | – | 63% | 74% | 76% | – | – | – | – | – | – | 75% | – | 69% | – | – |
| O=C1Cc2c([nH]c3ccc(Br)cc23)-c2ccccc2N1 | 89% | 12% | 89% | 68% | 62% | 58% | 4% | 51% | – | 82% | 95% | 89% | 22% | – | – | 100% | 77% | – | – |
| N#Cc1c(NC(=O)c2cccc3ccccc23)sc2c1CCCC2 | 88% | 92% | 87% | 91% | 82% | 83% | 95% | 100% | – | – | 88% | – | 96% | 95% | 93% | 93% | 85% | – | – |
| CC(C)N(CCC(=O)c1ccc2ccccc2c1)Cc1ccccc1 | – | 75% | 75% | 87% | 38% | 83% | – | 73% | – | – | – | 81% | 86% | – | – | – | – | – | – |
| CCN(CC)CCNC(=O)c1c(C)[nH]c(/C=C2\C(=O)Nc3ccc(Cl)cc32)c1C | – | 3% | 8% | 3% | 81% | 3% | 4% | 14% | 21% | 8% | – | 9% | 24% | 9% | 2% | 66% | 46% | – | – |
| Nc1ncnc2c1cnn2-c1ccccc1 | 92% | 88% | 95% | 73% | 94% | 84% | 57% | 89% | – | 79% | 97% | 86% | 83% | – | 99% | 79% | 91% | – | – |
| COc1cc2c(cc1OC)-c1n[nH]c(Nc3cccc(F)c3)c1C2 | 99% | 48% | 47% | 11% | 131% | 60% | – | 73% | 108% | – | 109% | 73% | – | 74% | 42% | – | – | 116% | 129% |
| COc1ccc(CNC(=O)Nc2ncc([N+](=O)[O-])s2)cc1 | – | 76% | – | – | – | 76% | – | – | – | – | – | – | – | – | – | – | – | 118% | 104% |
| Nc1n[nH]c2nc3ccccc3nc12 | 94% | 74% | 97% | 70% | 81% | 69% | 41% | 75% | 87% | 85% | 88% | 95% | 82% | – | – | 95% | 84% | – | – |
| O=c1cc(N2CCOCC2)oc2c(-c3ccccc3)cccc12 | – | – | – | 72% | 76% | – | – | – | – | – | – | – | – | – | – | 72% | – | – | – |
| O=c1c(-c2ccc(F)cc2)c(-c2ccncc2)[nH]n1-c1ccc(Cl)cc1 | – | – | – | – | 22% | – | – | – | – | 102% | 77% | – | – | – | 55% | 74% | 0% | 119% | – |
| N#C/C(=C1/Nc2ccccc2S1)c1ccnc(NCCc2cccnc2)n1 | 68% | – | 74% | 50% | 42% | 73% | 9% | – | – | – | 67% | 96% | 48% | 96% | 72% | 84% | 39% | – | – |
| Fc1ccc(-c2nc3n(c2-c2ccncc2)CCS3)cc1 | 100% | – | 89% | 82% | 83% | – | – | – | – | – | 82% | – | – | 96% | 67% | 61% | 9% | – | – |
